Pf growth 48h = inhibits P. falciparum growth in the first generation, 48 h; P. falciparum luciferase growth in erythrocytes, 48 h; Potency, µM (top dose mostly 28.7 µM), for the others: at the top dose activity change, negative = inhibition, actives largely listed as inhibitors; hit rate 5.9% among 310,000; AID 504832; further: potency means the concentration at half of the fitted maximal effect; on the % scale 0 is the no-effect control and ±100 the full control effect
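Parasite viability was followed by luminescence of a genomically integrated firefly luciferase. Cultures held 0.1% parasitemia at 2% hematocrit (final), incubated under 5% CO2 at 37 C.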
Pf growth 96h = P. falciparum growth inhibition at 96 hours; hit rate 6.9% among 320,000; Potency, µM (titrated, usually from 28.7 µM), inactives show at the top dose activity change, negative = inhibition, actives largely listed as inhibitors; P. falciparum luciferase reporter growth, 96 h; further: potency means the concentration at half of the fitted maximal effect; on the % scale 0 is the no-effect control and ±100 the full control effect
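Delayed-death screen, second-generation endpoint: infected erythrocytes, 2% hematocrit, 0.05% parasitemia final; 96 hours at 37 C, 5% CO2; luciferase detection reagent; luminescence decrease equals reduced growth.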
Cycloheximide cs = counter-screen hit for Shiga toxin inhibitors, cycloheximide; max response, %; cell reporter, cycloheximide protein synthesis inhibition counterscreen; hit rate 12% among 300,000; in the data active means max response mostly above about 13%, no sharp cut-off; inactive means mostly below about 14%; further: read at 38.3 µM for the half of the compounds with a filed dose; 0% is about no effect
MARV entry inh = inhibitors of Marburg virus binding or cell entry. Marburg virus pseudotyped entry inhibition, cell reporter. Potency, µM (series often up to 37.8 µM), without a hit: at the highest dose activity change, negative = inhibition, most hits filed as inhibitors. hit rate 1.8% among 300,000. AID 540276; calls by dose curve; tested in HEK293 cells; further: potency means the concentration at half of the fitted maximal effect; on the % scale 0 is the no-effect control and ±100 the full control effect
Shiga inhibitor = inhibitors of Shiga toxin in Vero cells; inhibition, % at 38.7 µM; hit rate 9.2% among 290,000; Vero cells, Shiga toxin protein synthesis inhibition reporter; in the data active means inhibition mostly above about 28%, no sharp cut-off; inactive means mostly below about 43%; further: 0% is about no effect
LASV entry inh = Lassa virus entry inhibition; hit rate 1.2% among 300,000; Lassa virus pseudotype entry inhibition, cell reporter; Potency, µM (series often up to 37.9 µM), for the others: at the highest dose activity change, negative = inhibition, hits mostly inhibitors; AID 540256; calls by dose curve; tested in HEK293 cells; further: potency means the concentration at half of the fitted maximal effect; on the % scale 0 is the no-effect control and ±100 the full control effect; nearly all actives have a fitted effect of over 50% in size
An asterisk follows results filed as active; ? = inconclusive; nt = no result shown; [ ] = another dose, or the depositor's remark. Hits are enriched below; roughly 19% of the tested compounds scored in any of these assays. Unless noted, the call rests on the fitted dose curve; in most records, active means well fitted inhibition curve with a large enough effect; inconclusive means small, poorly fitted or top-dose-only effect, or another doubt; inactive means no such curve, though single readings can be large or run the other way.

SMILES	Pf growth 48h	Pf growth 96h	Cycloheximide cs	MARV entry inh	Shiga inhibitor	LASV entry inh
O=C(CNC(=O)c1ccc(Br)cc1)c1ccc(Br)cc1	26%	?	1	nt	27	nt
COC(=O)C1=C(C)N(Cc2ccc(OC)c(OC)c2)C(=O)C1	13µM*	?	-4	?	-9	4%
Cc1ccc(C2c3[nH]c4ccccc4c3C[C@H]3C(=O)N(c4ccccc4C(=O)N4CCC(C(=O)O)CC4)C(=O)N23)cc1 (stereo partly specified)	12µM*	5.9µM*	-5	nt	-2	nt
COC(=O)C1=C(c2ccc(F)cc2F)C[C@@H]2CC[C@H]1N2C(=O)NCc1ccco1	?	-19%	nt	nt	nt	nt
Cc1[nH]c2ccccc2c1C(=O)NS(=O)(=O)Nc1ccc(F)cc1	?	0%	-1	6%[46.1 µM]	-11	28%[46.1 µM]
Oc1ccc(-c2nccc(-c3ccc(F)cc3)n2)cc1	125%	109%	81*	-12%[46.1 µM]	88*	-8%[46.1 µM]
C=CCNC(=S)N/N=C/c1ccc(C(C)(C)C)cc1	?	?	38	?	70	?
O=C(c1ccc(F)cc1)N1CCN(c2ccccn2)CC1	22%	-5%	1	3%[46.1 µM]	nt	4%[46.1 µM]
CCc1ccc(CN2CCC(Oc3ccc(C(=O)N4CCCCC4)cc3)CC2)cc1	-29%	?	1	?	-3	-1%
Clc1ncccc1-c1nc2ccccc2s1	111%	161%	34*	?	106*	2%
CC[C@]12C=CCN3CCC4(c5cc(Br)c(OC)cc5N(C)C4[C@@](O)(C(=O)OC)[C@@H]1OC(C)=O)C32 (stereo partly specified)	?	?	-3	-18%	-10	-1%
O=C(Nc1ccccc1N1CCOCC1)c1ccc(Cl)c(S(=O)(=O)NCc2ccco2)c1	?	?	28*	nt	74	nt
COc1ccc(OC)c2[nH]c(=O)c(CCNC(=S)NC(C)(C)C)cc12	-4%	-6%	1	nt	3	nt
O=C(OCC(=O)c1ccccc1Br)c1ccccn1	20%	8.3µM*	-1	-1%[46.1 µM]	4	22%
Cc1cc(S(=O)(=O)Nc2ccc(C(=O)NCC3(N(C)C)CCCCC3)cc2)ccc1F	?	10µM*	nt	-17%	nt	4%
CC(=O)Nc1ccccc1C(=O)C(=O)Nc1ccc(C)c(C)c1	194%	-7%	40*	?	40*	20%
CCn1ncc([N+](=O)[O-])c1C(=O)Nc1nc2cccc(C)c2s1	3%	15%	-2	nt	8	nt
O=C1c2ccccc2-c2onc3ccc(NCCCn4ccnc4)c1c23	nt	13µM*	-2	?	-7	-21%
O=C1/C(=C/c2cccnc2)Sc2ccccc21	?	7.4µM*	13	10%	-2	0%
Cc1ccc(OCC(=O)N(Cc2ccc(N(C)C)cc2)CC2CCCO2)cc1C (stereo unspecified)	nt	nt	nt	1%[46.1 µM]	nt	?
CCOC(=O)C1CCCc2c1[nH]c1ccc(Cl)cc21 (stereo unspecified)	?	?	-1	?	-10	?
O=C(CNC(=S)N(Cc1ccccc1)Cc1cccnc1)NC1CC1	-12%	79%	-3	-6%	-9	-1%
c1cncc(-c2nc(NCc3ccco3)c3ccccc3n2)c1	12µM*	35%	14	-33%	-7	14%
Cc1ccc(/C=N/NC(=O)CN(Cc2ccccc2)S(=O)(=O)c2ccc3c(c2)OCCO3)cc1	?	22%	-1	?	-7	?
COc1ccc(OC)c(NC(=O)CCn2c(=S)[nH]c3ccccc3c2=O)c1	-14%	-1%	5	3%[46.1 µM]	-1	-5%[46.1 µM]
SMILES	Pf growth 48h	Pf growth 96h	Cycloheximide cs	MARV entry inh	Shiga inhibitor	LASV entry inh
COc1cc(NC(=O)Cn2nc3c(cc2=O)CC(C)CC3)cc(OC)c1OC (stereo unspecified)	nt	nt	nt	nt	nt	17%[46.1 µM]
Cc1ccc2oc(NC(=O)N3CCOCC3)cc(=O)c2c1	?	-26%	-3	?	-2	?
CCCc1cc(-c2nc(-c3ccc(Br)cc3)cs2)ccn1	-14%	-10%	22*	11%	4	0%
O=c1c2ccccc2nc(/C=C/c2ccc3c(c2)OCO3)n1-c1ccccc1	?	10µM*	-2	-6%	9	0%
C=CCN(C(=O)CSc1nc2ccsc2c(=O)n1Cc1ccccn1)c1ccccc1	44%	84%	5	-27%[46.1 µM]	24	?
Cc1ccc(-c2cn3c(n2)sc2cc(C(=O)NC(C)C45CC6CC(CC(C6)C4)C5)ccc23)cc1 (stereo unspecified)	nt	nt	nt	nt	nt	4%[46.1 µM]
